Most compounds without a hit are left out; they make up all but 4.2% or so of the library.
Sfp PPTase inh – qHTS Assay for Inhibitors of Bacillus subtilis Sfp phosphopantetheinyl transferase (PPTase). 4'-phosphopantetheinyl transferase ffp (Bacillus subtilis), Q9F4F7. Biochemical Sfp PPTase activity, qHTS. Potency, µM, most hits filed as inhibitors. 3.5% of 310,000 active. AID 1490, 2009;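 also: the enzyme is Sfp with the accession as filed and its product quenches rhodamine fluorescence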
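After 15 min at room temperature with compound, 15 nM Sfp received 5 uM rhodamine-CoA plus 12.5 uM BHQ-2-ybbR (50 mM Hepes pH 7.6, 10 mM MgCl2). Rate came from the fluorescence difference over 30 min, ex 525/em 598 nm.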
PLK1 PBD inh – qHTS for Inhibitors of PLK1-PDB (polo-like kinase 1 - polo-box domain): Primary Screen | Serine/threonine-protein kinase PLK1 (Homo sapiens), P53350 | Plk1 PBD binding of FITC phosphopeptide, fluorescence polarization | Potency, µM, usual class: inhibitors | 2.8% of 360,000 active | AID 720504, 2013; also: series mostly up to about 57 µM; nearly all actives have a fitted effect of over 65% in size
Target sequence (P53350 whole entry, looked up, the tested form may be a part): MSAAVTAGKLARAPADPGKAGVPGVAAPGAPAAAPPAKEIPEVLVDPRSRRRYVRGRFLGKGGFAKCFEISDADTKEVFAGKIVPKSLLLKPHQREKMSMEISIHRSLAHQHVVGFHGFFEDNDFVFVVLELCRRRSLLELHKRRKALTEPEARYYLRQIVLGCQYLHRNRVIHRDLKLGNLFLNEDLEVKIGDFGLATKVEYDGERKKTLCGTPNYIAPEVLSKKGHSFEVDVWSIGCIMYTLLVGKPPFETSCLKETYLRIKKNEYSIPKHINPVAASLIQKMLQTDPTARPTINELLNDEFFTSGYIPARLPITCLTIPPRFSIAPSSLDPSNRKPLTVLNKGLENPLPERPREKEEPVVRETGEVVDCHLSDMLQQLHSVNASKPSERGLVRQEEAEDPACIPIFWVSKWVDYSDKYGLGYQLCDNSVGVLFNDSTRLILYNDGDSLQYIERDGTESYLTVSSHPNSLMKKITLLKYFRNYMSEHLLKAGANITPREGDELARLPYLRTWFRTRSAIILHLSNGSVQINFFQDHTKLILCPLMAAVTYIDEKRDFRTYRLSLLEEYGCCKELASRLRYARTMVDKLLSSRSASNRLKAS
VDR inhibitor – Inhibitors of the vitamin D receptor (VDR): qHTS; Vitamin D3 receptor (Homo sapiens), P11473; VDR-SRC2-3 peptide fluorescence polarization, 2 h; Potency, µM, most hits filed as inhibitors; 0.93% of 400,000 active
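Measured by FP: displacement of SRC2-3 coactivator peptide from VDR by library compounds, following a two-hour ambient incubation.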
ALOX12 inh – Primary qHTS assay for inhibitors of human arachidonate 12S-lipoxygenase (ALOX12): Round 2 | Potency, µM (highest dose often 108 µM), hits mostly inhibitors | purified 12hLO, xylenol orange hydroperoxide absorbance | AID 1671190, 2021 | 1.1% of 580,000 active | Polyunsaturated fatty acid lipoxygenase ALOX12 (Homo sapiens), P18054
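Purified human 12hLO at 150 nM in 25 mM Hepes, 0.01% Triton X-100, pH 7.0, preincubated 15 min at room temperature with compound. Reaction started with 40 uM arachidonic acid, 30 min at room temperature. Hydroperoxide measured by Fe-xylenol orange, 573/405 nm absorbance ratio.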
Hits are given with their value; i = inactive; ? = inconclusive; nt = no result given; ! = not active in a repeat; [ ] = dose if it differs, or a comment. Calls follow the shape of the dose curve; as a rule, active = well fitted curve in the direction sought with a large enough effect; inconclusive = small, poorly fitted or top-dose-only effect, or another doubt; inactive = no such curve, though single readings can be large; an effect the other way counts as inactive or inconclusive.

SMILES | Sfp PPTase inh | PLK1 PBD inh | VDR inhibitor | ALOX12 inh
C=CCN(C(=O)CCC(=O)Nc1cc(C)on1)C(C(=O)NC1CCCC1)c1cccnc1 (stereo not given) | i | i | i | i
CCCCc1ccc(S(=O)(=O)NNC(=S)NCc2ccco2)cc1 | i | i | i | ?
CC(N=C1NS(=O)(=O)c2ccccc21)C(=O)NCCc1cccs1 (stereo not given) | nt | nt | nt | i
S=P(c1ccc(N2CCOCC2)cc1N1CCOCC1)(N1CCOCC1)N1CCOCC1 | 35µM | 21µM | 79µM | ?
NC(=O)c1cc(S(=O)(=O)N2CCc3ccccc3C2)cs1 | i | 21µM | ? | i
COC(=O)c1ccc(C2C(C(=O)c3cc4ccccc4o3)=C(O)C(=O)N2c2cc(C)on2)cc1 (stereo not given) | i | ? | i | ?
CC(C)CNC(=O)c1cc(C2CC2)nc2c1c(C1CCCN1)nn2-c1ccccc1 (stereo not given) | nt | nt | nt | i[6.33 µM]
CC=CCn1c(SCc2ccccc2)nc2c1c(=O)[nH]c(=O)n2C | nt | 27µM | nt | ?
Cc1ccc(-n2nc(C(=O)Nc3ccc(F)cc3F)c3c4ccccc4n(C)c3c2=O)cc1 | nt | nt | i | i
CC(=O)c1cccc(NC(=O)CSc2ccc(-c3ccco3)nn2)c1 | 20µM | ? | ? | ?
NC(=O)CC(NC(=O)c1ccc(Br)cc1)c1ccc(NCc2ccc(F)c(F)c2)c([N+](=O)[O-])c1 (stereo not given) | 50.1µM | i | i | i
O=C(NCc1ccccn1)c1cc(-c2ccc(-c3ccccc3)cc2)nc2ccccc12 | 25.1µM | ? | i | i
COc1ccccc1OCCCOc1cccc(/C=C2\SC(=O)NC2=O)c1 | ? | 21.2µM | ? | i
CCc1ccc(S(=O)(=O)Nc2ccc(O)c3c(=O)cc(-c4ccccc4Cl)oc23)cc1 | i | i | i | i
O=C(CCSc1ccccc1)Nc1ncccn1 | i | i | i | i
Brc1ccc(-c2csc(NNC3=NCCCCC3)n2)cc1 | 50µM | ? | ? | ?
Cn1ncc(N2CCC(C(=O)N3CCCCC3)C2)cc1=O (stereo not given) | nt | nt | nt | i
Cc1ccc(C(=O)Nc2sc3c(c2C(=O)O)CCCC3)o1 | i | i | i | i
CCn1ncc(Br)c1C(=O)Nc1ccccc1OC | i | 21µM | i | i
O=C(O)c1cnc(-c2ccccc2)nc1Sc1ccccc1 | i | ? | i | i
CCOc1ccc(Cc2nnc(SCC(=O)c3ccc(OC)cc3)o2)cc1 | i | i | i | i
Cc1noc(C)c1-c1cc(N(C)Cc2ccco2)ncn1 | 56.2µM | nt | 31.6µM | ?
CCCN(CC(=O)Nc1ccccc1C)C(=O)COC(=O)CSc1ccc([N+](=O)[O-])cc1 | nt | 19µM | ? | ?
COC(=O)Cn1nnc2sc3c(c2c1=O)CCCC3 | nt | nt | nt | i
S=C(NCCCc1ccccc1)Nc1ccc(Br)cc1Cl | nt | nt | nt | 45µM
SMILES | Sfp PPTase inh | PLK1 PBD inh | VDR inhibitor | ALOX12 inh
CCC(C)c1ccc(NC(=S)Nc2ccc(OC)cc2)cc1 (stereo not given) | i | i | ? | 45µM
O=C(Nc1nc(-c2c[nH]c3ccccc23)cs1)C1CCC1 | nt | nt | nt | 50.1µM
O=C(/C=C/c1ccccc1)C1=C(O)C(=O)N(CCO)C1c1cccc([N+](=O)[O-])c1 (stereo not given) | i | i | i | 22.4µM
O=C(CSC(=S)N1CCCC1)N/N=C/c1c(O)[nH]c(=S)[nH]c1=O | nt | i | i | i
CSc1ccccc1NC(=O)c1noc2c1CCC2 | 20µM | ? | i | ?
O=C(Nc1ccccn1)c1cccs1 | i | 3.4µM | i | i
CC1=NN(Cc2ccccc2)C(=O)C1C(c1ccncc1)C(C#N)C#N (stereo not given) | ? | ? | i | i
CCN=c1sc(C(=O)NCCc2ccccc2)cc(=O)n1CC | 56µM | i | ? | nt
CC(Nc1ccc(Br)cn1)c1cc(Cl)ccc1O (stereo not given) | i | 26.7µM | i | i
NS(=O)(=O)c1cccc2c1c([N+](=O)[O-])cc1nc(O)c(O)nc12 | i | i | 40µM! | ?
CC1CN(Cc2nc3c(c(=O)n(C)c(=O)n3C)n2CC(O)CO)CC(C)O1 (stereo not given) | i | i | i | i
Cc1cc(C)c2nc(-c3ccccn3)cc(C(=O)NCc3ccco3)c2c1 | 56µM | i | i | ?
O=C(CSc1ccccc1)Nc1ccc(S(=O)(=O)NCC2CCCO2)cc1 (stereo not given) | i | 24µM | i | ?
CC(=O)Nc1ccc(-c2csc(Nc3ncccn3)n2)cc1 | i | i | i | i
CC(C)(C)c1ccc(C(=O)N/N=C/c2ccccn2)cc1 | i | i | i | i
Cc1ccccc1C(=O)Nc1ccc(S(=O)(=O)NCC2CCCO2)cc1 (stereo not given) | nt | i | nt | i
Cn1c(-c2cccc(Br)c2)cnc1NCc1ccccc1O | i | i | i | 14µM
CCCn1nc(C(=O)NCc2ccccc2)c2ccccc2c1=O | nt | nt | nt | i
COC(=O)c1ccc(C2c3c(n[nH]c3C)C(=O)N2c2ccc(C)cc2)cc1 (stereo not given) | i | i | i | ?
COc1ccccc1-c1nc(S(=O)(=O)c2ccc3c(c2)OCCO3)c(N2CCN(C)CC2)o1 | nt | nt | nt | i
CCCCNC(=O)c1ccc2nc(-c3ccco3)c(-c3ccco3)nc2c1 | 32µM | 21µM | 79µM | ?
CC(C)CN(C(=O)CSc1nnc(-c2ccco2)o1)c1c(N)n(Cc2ccccc2)c(=O)[nH]c1=O | 79µM | ? | i | i
Cc1cccc(-n2cc(CN3CC[C@H](CO)[C@@H](O)C3)cn2)c1 | nt | nt | nt | i
O=C(O)CSCC(=O)Nc1ccc(-c2nc3ccccc3s2)cc1 | ? | 9.5µM | ? | ?
CCCCCCCCc1ccc(C(=O)CCN(C)C)cc1 | nt | nt | nt | 13µM
SMILES | Sfp PPTase inh | PLK1 PBD inh | VDR inhibitor | ALOX12 inh
O=C(Nc1nnc(-c2ccco2)o1)c1ccc(Cl)cc1 | i | i | i | 25µM
CCC(C)NC(=O)C1COC2(CCN(C(=O)C3CC3)CC2)N1C(=O)c1ccccc1 (stereo not given) | nt | nt | nt | i
CN(CCOC(=O)c1cccc(Br)c1)C(C)(C)C | i | i | i | i
Cc1ccc(NC(=S)NNc2ccc([N+](=O)[O-])cc2S(=O)(=O)Nc2ccccc2C(=O)O)cc1C | 40µM | 27µM | 40µM | 10µM
N#Cc1c(O)c2c(-c3ccc(-c4ccccc4O)cc3)csc2[nH]c1=O | nt | nt | nt | 24.3µM
O=C(NC1CCCCC1)C(c1cccc2ccccc12)n1c(=O)c(-c2ccco2)nc2ccccc21 (stereo not given) | nt | ? | nt | 18µM
C=CCSC1=C(C#N)C(c2ccccc2Cl)CC(=O)N1 (stereo not given) | 35µM | ? | ? | ?
Cc1cc(Cl)ccc1OCc1n[nH]c(=S)n1C1CCCCC1 | i | ? | i | ?
CN(Cc1ccccc1)S(=O)(=O)c1ccc(NC(=O)CN2CCN(c3ccc(O)cc3)CC2)cc1 | nt | nt | nt | i
CCCC(NC(C)=O)C12CC3CC(CC(C3)C1)C2 (stereo not given) | nt | nt | nt | i
COc1ccc(/C=N/NC(=O)C(O)(CC(C)C)CC(C)C)cc1 | nt | nt | nt | i
Cc1ccccc1OCc1n[nH]c(=S)n1Cc1ccccc1 | i | i | i | 50µM
CCCNC(=O)C(NS(=O)(=O)c1cccc2nsnc12)c1ccccc1 (stereo not given) | i | i | i | i
CC(C(=O)Nc1ccc([N+](=O)[O-])cc1Cl)N1CCN(S(=O)(=O)c2cccs2)CC1 (stereo not given) | nt | i | i | i
Fc1ccc(-n2c(-c3ccco3)nc3nc4ccccc4nc32)cc1 | i | i | i | i
C/C(=N\NC(=O)CC#N)C1COc2ccccc2O1 (stereo not given) | i | 21.2µM | ? | i
